# Measured values taken from PubChem BioAssay (NCATS).
# Inconclusive results are not listed. Where a call stands in place of a potency, no number is given. Active and inactive are the calls of the source. Unless noted, calls follow the shape of the dose curve; as a rule, active = well fitted curve in the direction sought with a large enough effect; inconclusive = small, poorly fitted or top-dose-only effect, or another doubt; inactive = no such curve, though single readings can be large; an effect the other way counts as inactive or inconclusive.
# Columns and labels:
# [1] = qHTS Assay for Lipid Storage Modulators (AID 1519; calls by dose curve); conditions: Drosophila S3 cells, BODIPY lipid droplet/cell ratio, laser cytometry, cells loaded with oleic acid
# Procedure, shortened: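 Cells seeded at 5,000 per well were treated with compounds over a concentration series and loaded with oleic acid (400 uM, as added). Lipid droplet fluorescence (488 nm excitation, 500-530 nm channel) was read by laser-scanning cytometry and normalized to 20 uM Triacsin C.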
# [2] = molecular target: DNA repair nuclease/redox regulator APEX1 (Homo sapiens) (UniProt P27695); assay: qHTS Validation Assay for Inhibitors of the Human Apurinic/apyrimidinic Endonuclease 1 (APE1) (AID 1705;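 also: TAMRA fluorescence gain over two minutes as APE1 cuts a quenched THF abasic duplex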)
# Chain of DNA repair nuclease/redox regulator APEX1 (Homo sapiens) (P27695 whole entry, looked up): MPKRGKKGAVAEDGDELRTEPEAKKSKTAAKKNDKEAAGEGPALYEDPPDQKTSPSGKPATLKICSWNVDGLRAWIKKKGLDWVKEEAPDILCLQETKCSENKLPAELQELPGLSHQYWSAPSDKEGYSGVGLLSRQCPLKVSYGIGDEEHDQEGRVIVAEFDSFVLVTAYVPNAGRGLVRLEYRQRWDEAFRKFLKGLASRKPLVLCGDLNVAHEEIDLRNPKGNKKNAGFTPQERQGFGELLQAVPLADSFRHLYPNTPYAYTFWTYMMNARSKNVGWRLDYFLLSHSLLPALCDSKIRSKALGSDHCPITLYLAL
# Procedure, shortened: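 Fluorogenic double-stranded THF abasic-site substrate (5'-TAMRA/3'-BHQ-2), 50 nM final. Enzyme preincubated with compound 15 min at room temperature, then substrate added. Kinetic fluorescence (ex 525/em 598 nm) read three times at 60 s intervals; activity taken as third-minus-first read difference.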
# [3] = Counterscreen for APE1 Inhibitors: Fluorescent Dye Displacement Validation Assay (AID 1707)
# Procedure, shortened: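 Thiazole Orange displacement from dsDNA: 250 nM ThO with 50 nM TAMRA-labelled abasic-site (tetrahydrofuran) duplex in 50 mM Tris-HCl pH7.5, 50mM NaCl, 2 mM MgCl2, 0.01% Tween-20. Loss of endpoint fluorescence (ex 480 nm, em 540 nm) flags DNA binders.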
# [4] = qHTS for differential inhibitors of proliferation of Plasmodium falciparum line 7G8 (AID 1815);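 also: potency is read from the fitted curve at half-maximal effect; parasite growth measured after three days of incubation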
# [5] = qHTS for differential inhibitors of proliferation of Plasmodium falciparum line Dd2 (AID 1882); conditions: Potency: Plasmodium falciparum Dd2 proliferation inhibition; also: nearly all actives have a fitted effect of over 65% in size
# Procedure, shortened: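 Dd2-infected erythrocytes (0.3% parasitemia, 2.5% hematocrit final) incubated with compound 72 h at 37 C, 5% CO2; lysed with saponin/Triton buffer containing SYBR Green I, incubated overnight in the dark, then read by fluorescence (485/535 nm). Normalized to 0.29 uM artemisinin and DMSO.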
# [6] = qHTS for differential inhibitors of proliferation of Plasmodium falciparum line W2 (AID 1883); conditions: Potency: Plasmodium falciparum W2 proliferation inhibition;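 also: potency is read from the fitted curve at half-maximal effect; parasites grown with compound for 72 h before lysis and staining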
# [7] = molecular target: ATP-dependent DNA helicase Q1 (Homo sapiens) (UniProt P46063); assay: qHTS Validation Assay for Inhibitors of RecQ-Like Dna Helicase 1 (RECQ1) (AID 2353)
# Procedure, shortened: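 50 nM RECQ1T1 preincubated 15 min with compound in Tris pH 8.0 buffer with MgCl2, DTT, Tween-20 and 2.5 ug/ml poly(dI-dC); started with 200 nM TAMRA/BHQ-2 forked duplex and 2 mM ATP. Unwinding read as fluorescence (525/598 nm), two reads 2 h apart.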
# [8] = molecular target: RecQ-like DNA helicase BLM (Homo sapiens) (UniProt P54132); assay: qHTS Validation Assay for Inhibitors of Bloom's syndrome helicase (BLM) (AID 2364)
# Chain of RecQ-like DNA helicase BLM (Homo sapiens) (P54132 whole entry, looked up): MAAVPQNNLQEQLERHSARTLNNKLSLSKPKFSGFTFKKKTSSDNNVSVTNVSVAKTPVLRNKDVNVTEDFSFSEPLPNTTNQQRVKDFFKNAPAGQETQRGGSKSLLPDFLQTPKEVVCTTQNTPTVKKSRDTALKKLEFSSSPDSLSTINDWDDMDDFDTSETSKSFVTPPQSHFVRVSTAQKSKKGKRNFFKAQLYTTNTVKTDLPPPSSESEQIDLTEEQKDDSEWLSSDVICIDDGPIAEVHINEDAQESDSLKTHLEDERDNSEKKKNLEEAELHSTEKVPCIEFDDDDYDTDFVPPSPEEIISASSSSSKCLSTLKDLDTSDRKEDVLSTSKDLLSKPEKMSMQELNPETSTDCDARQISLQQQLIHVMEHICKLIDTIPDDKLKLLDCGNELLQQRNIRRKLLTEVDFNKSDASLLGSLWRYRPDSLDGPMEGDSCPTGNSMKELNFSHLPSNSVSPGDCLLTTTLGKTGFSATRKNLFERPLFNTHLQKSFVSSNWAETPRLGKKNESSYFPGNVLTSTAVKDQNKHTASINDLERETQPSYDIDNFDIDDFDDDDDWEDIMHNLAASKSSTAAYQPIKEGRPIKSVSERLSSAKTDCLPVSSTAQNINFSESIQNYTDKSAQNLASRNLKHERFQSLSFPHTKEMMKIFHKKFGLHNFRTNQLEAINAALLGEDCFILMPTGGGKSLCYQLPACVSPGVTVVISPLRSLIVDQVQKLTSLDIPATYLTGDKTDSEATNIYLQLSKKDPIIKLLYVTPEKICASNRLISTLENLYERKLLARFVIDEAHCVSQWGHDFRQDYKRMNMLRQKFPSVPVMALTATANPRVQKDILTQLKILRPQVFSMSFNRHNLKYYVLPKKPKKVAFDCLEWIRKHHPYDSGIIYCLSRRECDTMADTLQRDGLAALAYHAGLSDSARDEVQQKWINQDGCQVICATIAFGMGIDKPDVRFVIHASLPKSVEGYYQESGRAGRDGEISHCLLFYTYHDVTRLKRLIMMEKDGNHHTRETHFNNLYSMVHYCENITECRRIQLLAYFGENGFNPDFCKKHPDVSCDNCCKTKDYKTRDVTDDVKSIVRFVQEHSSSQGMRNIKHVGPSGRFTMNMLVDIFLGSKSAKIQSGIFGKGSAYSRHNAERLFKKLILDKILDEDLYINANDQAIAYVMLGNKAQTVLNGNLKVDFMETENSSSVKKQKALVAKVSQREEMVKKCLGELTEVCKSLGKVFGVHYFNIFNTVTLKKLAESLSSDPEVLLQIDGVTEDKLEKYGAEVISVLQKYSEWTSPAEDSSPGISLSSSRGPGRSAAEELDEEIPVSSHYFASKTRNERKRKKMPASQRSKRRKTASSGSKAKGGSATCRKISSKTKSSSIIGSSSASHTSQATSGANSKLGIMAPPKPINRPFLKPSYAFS
# Procedure, shortened: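 50 nM BLM preincubated 15 min at room temperature with compound in pH 8.0 Tris buffer containing 2.5 ug/ml poly(dI-dC); started with 200 nM TAMRA/BHQ-2 forked duplex and 2 mM ATP (final). Unwinding read as TAMRA fluorescence increase, two reads 2 h apart.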
# [9] = Quantitative high throughput screen for delayed death inhibitors of the malarial parasite plastid, 96 hour incubation (AID 488745); also: nearly all actives have a fitted effect of over 70% in size
# Procedure, shortened: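 Luciferase-expressing P. falciparum in erythrocytes (2% hematocrit, 0.1% parasitemia) incubated with compound for 96 h at 37 C, 5% CO2, in RPMI 1640 with 0.5% Albumax. Growth inhibition read as decreased luminescence.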
# [10] = Quantitative high throughput screen for delayed death inhibitors of the malarial parasite plastid, 48 hour incubation (AID 488752); also: nearly all actives have a fitted effect of over 65% in size
# Procedure, shortened: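 Erythrocytes infected with firefly luciferase-expressing P. falciparum (2% hematocrit, 0.1% parasitemia) cultured with compound for 48 h at 37 C, 5% CO2, in RPMI 1640/0.5% Albumax. Growth inhibition read as loss of luminescence.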
# [11] = molecular target: M-phase phosphoprotein 8 (Homo sapiens) (UniProt Q99549); assay: qHTS Validation Assay for Inhibitors for MPP8 Chromodomain Interactions with Methylated Histone Tails (AID 488949); also: top concentration of the series differs between compounds; nearly all actives have a fitted effect of over 55% in size
# Chain of M-phase phosphoprotein 8 (Homo sapiens) (Q99549 whole entry, looked up): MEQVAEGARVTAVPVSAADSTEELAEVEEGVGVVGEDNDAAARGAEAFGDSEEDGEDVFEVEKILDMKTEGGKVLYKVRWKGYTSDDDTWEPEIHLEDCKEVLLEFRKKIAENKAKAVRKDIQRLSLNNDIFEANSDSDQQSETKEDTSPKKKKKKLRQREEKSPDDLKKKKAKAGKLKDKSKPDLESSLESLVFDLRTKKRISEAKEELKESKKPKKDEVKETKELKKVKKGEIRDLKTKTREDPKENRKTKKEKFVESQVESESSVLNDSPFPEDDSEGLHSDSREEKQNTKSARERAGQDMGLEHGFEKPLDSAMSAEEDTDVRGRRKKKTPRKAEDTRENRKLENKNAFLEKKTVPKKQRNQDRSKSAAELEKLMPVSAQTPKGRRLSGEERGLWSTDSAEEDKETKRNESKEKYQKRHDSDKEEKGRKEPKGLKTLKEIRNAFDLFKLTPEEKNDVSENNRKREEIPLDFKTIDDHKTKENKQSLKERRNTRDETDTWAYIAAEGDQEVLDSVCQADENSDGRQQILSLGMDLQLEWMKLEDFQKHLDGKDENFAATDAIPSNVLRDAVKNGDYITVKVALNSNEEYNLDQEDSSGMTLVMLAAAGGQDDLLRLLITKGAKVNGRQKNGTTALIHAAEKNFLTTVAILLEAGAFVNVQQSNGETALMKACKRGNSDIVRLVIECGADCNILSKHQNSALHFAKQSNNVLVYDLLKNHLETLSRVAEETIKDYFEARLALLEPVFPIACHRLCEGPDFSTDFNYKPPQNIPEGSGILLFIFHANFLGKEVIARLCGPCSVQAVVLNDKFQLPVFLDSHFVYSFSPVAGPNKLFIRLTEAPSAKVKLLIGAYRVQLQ
# Procedure, shortened: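 MPP8 (50 nM) was pre-bound to 50 nM biotinylated H3(1-18)K9me3 peptide in PBS pH 7.4 with 0.01% Tween-20. Compounds were then added for 30 min at room temperature, and complex disruption was read by AlphaScreen with streptavidin donor and nickel-chelate acceptor beads.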
# [12] = molecular target: Thyrotropin receptor (Homo sapiens) (UniProt P16473); assay: qHTS Assay for Antagonists of the Thyroid Stimulating Hormone Receptor (AID 488980)
# Chain of Thyrotropin receptor (Homo sapiens) (P16473 whole entry, looked up): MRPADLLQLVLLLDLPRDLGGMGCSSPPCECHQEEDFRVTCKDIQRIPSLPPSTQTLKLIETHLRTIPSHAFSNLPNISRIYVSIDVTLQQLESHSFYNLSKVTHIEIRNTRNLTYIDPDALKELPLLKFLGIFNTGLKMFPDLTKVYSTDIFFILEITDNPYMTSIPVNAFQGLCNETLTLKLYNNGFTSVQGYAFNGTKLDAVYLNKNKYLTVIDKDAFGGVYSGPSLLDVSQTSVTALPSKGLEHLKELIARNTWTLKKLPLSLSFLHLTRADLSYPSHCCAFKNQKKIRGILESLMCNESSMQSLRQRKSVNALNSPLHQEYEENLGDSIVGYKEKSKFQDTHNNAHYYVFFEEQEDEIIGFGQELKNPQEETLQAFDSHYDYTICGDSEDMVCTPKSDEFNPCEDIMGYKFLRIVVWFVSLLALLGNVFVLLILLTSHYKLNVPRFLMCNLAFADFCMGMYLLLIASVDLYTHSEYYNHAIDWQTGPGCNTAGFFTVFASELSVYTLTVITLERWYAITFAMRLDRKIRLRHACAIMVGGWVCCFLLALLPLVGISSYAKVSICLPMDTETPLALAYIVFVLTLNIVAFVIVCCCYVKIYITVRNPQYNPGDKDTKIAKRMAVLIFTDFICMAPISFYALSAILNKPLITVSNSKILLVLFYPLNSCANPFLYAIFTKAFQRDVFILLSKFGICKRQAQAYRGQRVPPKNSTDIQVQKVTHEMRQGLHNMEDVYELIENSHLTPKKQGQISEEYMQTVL
# Procedure, shortened: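 TSHR-transfected HEK293 cells (2000/well) in HEPES-buffered HBSS with 70 uM RO 20-1724 were stimulated with 4 nM TSH (EC80, final) in the presence of compound. cAMP was measured by HTRF competition after lysis and 30 min at RT.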
# [13] = molecular target: Thyrotropin-releasing hormone receptor (Homo sapiens) (UniProt P34981); assay: qHTS for Small Molecule Agonists and Allosteric Enhancers of Human TRH Receptor: Validation Screen for Agonists (AID 493127;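 active = calcium activation more than 3 SD above the typical response in the agonist read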); conditions: TRH receptor agonist cell assay; at 2 µM; stronger effect = higher value
# Chain of Thyrotropin-releasing hormone receptor (Homo sapiens) (P34981 whole entry, looked up): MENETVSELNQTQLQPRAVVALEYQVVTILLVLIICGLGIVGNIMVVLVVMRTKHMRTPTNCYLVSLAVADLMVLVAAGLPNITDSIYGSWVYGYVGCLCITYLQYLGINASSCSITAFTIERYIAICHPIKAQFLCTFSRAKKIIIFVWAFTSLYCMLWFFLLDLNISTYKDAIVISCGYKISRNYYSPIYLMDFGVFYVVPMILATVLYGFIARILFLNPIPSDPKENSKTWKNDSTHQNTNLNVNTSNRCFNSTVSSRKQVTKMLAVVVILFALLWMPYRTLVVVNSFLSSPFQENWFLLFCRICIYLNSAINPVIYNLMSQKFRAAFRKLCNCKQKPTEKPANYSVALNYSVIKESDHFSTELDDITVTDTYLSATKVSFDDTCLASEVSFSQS
# Procedure, shortened: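 TRHR cells loaded with fluo-8 calcium dye; FDSS kinetic fluorescence (Ex 480/Em 530) read at 1 s/cycle after 23 nL compound addition. Agonist-mode calcium response recorded before the 10 nM TRH (EC20) addition.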
# [14] = Validation screen for small molecules that induce DNA re-replication in SW480 colon adenocarcinoma cells (AID 504364)
# Procedure, shortened: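 SW480 cells (250/well) exposed 48 h at 37 C, 5% CO2, then Hoechst-stained 40 min. Nuclear DNA content imaged by fluorescence scanning (405 nm excitation, 500-530 nm emission); re-replication scored as increased nuclei with elevated intensity.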
# [15] = molecular target: Ubiquitin carboxyl-terminal hydrolase 1 (Homo sapiens) (UniProt O94782); assay: Inhibitors of USP1/UAF1: Pilot qHTS (AID 504865);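 also: rhodamine fluorescence freed from ubiquitin-rhodamine substrate followed over time; top concentration of the series differs between compounds; nearly all actives have a fitted effect of over 35% in size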
# Chain of Ubiquitin carboxyl-terminal hydrolase 1 (Homo sapiens) (O94782 whole entry, looked up): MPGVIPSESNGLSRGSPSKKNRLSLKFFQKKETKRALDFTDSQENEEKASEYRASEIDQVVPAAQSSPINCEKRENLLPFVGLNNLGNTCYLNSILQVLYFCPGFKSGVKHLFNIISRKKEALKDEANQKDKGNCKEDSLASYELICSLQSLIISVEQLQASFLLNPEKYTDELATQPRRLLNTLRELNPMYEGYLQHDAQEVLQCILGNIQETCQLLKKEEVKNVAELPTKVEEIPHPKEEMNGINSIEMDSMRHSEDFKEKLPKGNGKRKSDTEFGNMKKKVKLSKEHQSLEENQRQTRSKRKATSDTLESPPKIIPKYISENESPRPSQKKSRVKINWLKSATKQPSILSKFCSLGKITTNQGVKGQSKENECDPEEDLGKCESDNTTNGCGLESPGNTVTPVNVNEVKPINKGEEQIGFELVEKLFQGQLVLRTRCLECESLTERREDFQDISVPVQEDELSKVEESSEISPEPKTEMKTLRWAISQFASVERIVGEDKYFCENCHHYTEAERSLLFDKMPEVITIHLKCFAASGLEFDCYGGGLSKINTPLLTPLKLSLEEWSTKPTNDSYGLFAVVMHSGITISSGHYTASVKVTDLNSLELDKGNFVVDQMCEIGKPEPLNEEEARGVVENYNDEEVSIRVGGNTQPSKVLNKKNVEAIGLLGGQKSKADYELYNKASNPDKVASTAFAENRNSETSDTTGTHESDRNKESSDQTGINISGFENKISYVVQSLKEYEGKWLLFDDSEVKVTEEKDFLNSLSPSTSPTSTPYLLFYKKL
# Procedure, shortened: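 USP1/UAF1 complex at 1 nM preincubated 15 min at room temperature with compound, then Ub-Rho substrate added at 150 nM final. Fluorescence (480/540 nm) read kinetically in 50 mM HEPES pH 7.8, 0.5 mM EDTA, 1 mM TCEP, 0.1 mg/ml BSA, 0.01% Tween-20.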
# [16] = molecular target: DNA dC->dU-editing enzyme APOBEC-3G (Homo sapiens) (UniProt Q9HC16); assay: qHTS for inhibitors of Vif-A3G interactions: Validation (AID 588379)
# Chain of DNA dC->dU-editing enzyme APOBEC-3G (Homo sapiens) (Q9HC16 whole entry, looked up): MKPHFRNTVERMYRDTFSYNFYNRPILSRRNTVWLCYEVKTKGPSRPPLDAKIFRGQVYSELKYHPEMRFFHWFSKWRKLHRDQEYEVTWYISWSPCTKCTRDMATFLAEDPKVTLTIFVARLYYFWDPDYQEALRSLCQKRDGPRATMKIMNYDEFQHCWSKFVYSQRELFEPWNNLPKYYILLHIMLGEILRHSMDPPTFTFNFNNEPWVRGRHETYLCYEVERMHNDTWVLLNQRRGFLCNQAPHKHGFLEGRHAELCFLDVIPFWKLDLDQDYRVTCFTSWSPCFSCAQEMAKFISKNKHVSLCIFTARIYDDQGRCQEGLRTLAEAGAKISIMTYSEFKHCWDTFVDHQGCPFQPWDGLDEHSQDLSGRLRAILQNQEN
# Procedure, shortened: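 HeLa cells stably expressing Vif and A3G-eYFP, 700 cells/well, incubated overnight at 37 deg C, then exposed to compound overnight at 37 deg C. Inhibition of Vif-mediated degradation read as increased yellow fluorescence (Ex 488/Em 500-530) by laser-scanning cytometry.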
# [17] = tested on: Zika virus NS2B-NS3 protease; assay: Primary screen GU AMC qHTS for Zika virus inhibitors (AID 1347154); also: nearly all actives have a fitted effect of over 70% in size
# Procedure, shortened: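 Unlinked Zika NS2B hydrophilic domain–NS3 protease complex at 25 nM in 10 mM Tris-HCl pH 8.0, 0.01% Tween 20, with an AMC peptide substrate. Fluorescence change (340/450 nm) over 15 min at room temperature, normalized to controls, fitted to 4-parameter Hill.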
# [18] = Primary qHTS for small molecule stabilizers of the endoplasmic reticulum resident proteome: Secreted ER Calcium Modulated Protein (SERCaMP) assay (AID 1508630)
# Procedure, shortened: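 GLuc-SERCaMP-expressing SH-SY5Y cells, pretreated 16 h with compound, are challenged with thapsigargin to empty ER calcium stores; after 4 h, coelenterazine is added directly to the medium and luminescence is imaged.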
structure (smiles),measurement,setting,value
NCCCCCCNS(=O)(=O)c1cccc2c(Cl)cccc12,"activity change, negative = inhibition",[1]; at 57.5 µM (top of the series),3.12% (inactive)
same,max response,[1]; measured here: cell count channel max response,13.8%
same,max response,[1]; measured here: lipid channel max response,16.8%
same,Potency,[2],inactive
same,Potency,[3],inactive
same,Potency,[4],11.2 µM (active)
same,Potency,[5],inactive
same,Potency,[6],12.6 µM (active)
same,Potency,[7],inactive
same,Potency,[8],inactive
same,Potency,[9],inactive
same,Potency,[10],inactive
same,Potency,[11],inactive
same,outcome,[12],inactive
same,activation,[13],2.44% (inactive)
same,outcome,[14],inactive
same,Potency,[15],inactive
same,Potency,[16],inactive
same,Potency,[17],inactive
same,Potency,[18],inactive
